Measurements reported in ChEMBL document CHEMBL1201862, “PubChem BioAssay data set” (2004).
The campaign covered roughly 1,200 compounds. About 140 (12%) were called active. The calls are words filed in the database; no cut-off is given here. Only a selection was taken, and actives are over-represented in it overall.

test: CFTR-F508del correctors, dose response, FRT cells, YFP quenching, cherry-pick (AID 743402); format: functional, cell-based

AbsAC35, active:
CCN(CC)CCC(=O)Nc1cccc2c1C(=O)c1ccccc1C2=O 40.8 µM, COc1ccc(C2=Nn3c(nnc3-c3ccccc3OC)SC2)cc1OC1CCOC1 (stereo not given) 160 µM, COc1ccc(NC(=O)C(=O)NCC2CCCN2S(=O)(=O)c2cccs2)cc1 (stereo not given) 87.6 µM, COc1ccc(C2C3=C(COC3=O)Oc3cc4c(cc32)OCO4)cc1OC (stereo not given) 116 µM, O=c1c(O)c(-c2cccs2)oc2ccc(Cl)cc12 30.3 µM, CCc1ccc(OCCNc2cc(N3CCNC(C)C3)ccc2[N+](=O)[O-])cc1 (stereo not given) 58.8 µM, N#Cc1ccc(-c2cccs2)nc1SCc1cccnc1 107 µM, CC(=O)Nc1ccc(S(=O)(=O)N2c3ccccc3C(C)=CC2(C)C)cc1 42.7 µM, CC(=O)c1cccc(-c2ccnc3c2CC(C(=O)NCc2ccco2)O3)c1 (stereo not given) 40.3 µM, O=C(OCc1ccc(Br)cc1)c1cc([N+](=O)[O-])ccc1N1CCOCC1 28.4 µM
